# From PubChem BioAssay
# IL1B secr inh – blocks inflammasome-driven IL-1 beta release. 4.7% of 360,000 active. activity change, % at 57.5 µM. AID 743279. THP-1 LPS/ATP IL-1B secretion, AlphaLISA, 16 h; hits give low values; in the data active means activity change below about -50%; inconclusive means mostly about -30% to -49%; further: on the % scale 0 is the no-effect control and ±100 the full control effect
#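 Secreted IL-1B measured by AlphaLISA bead assay after 16 h compound exposure of THP-1 cells; compounds (final up to 57.5 uM) added 1 h before LPS (250 ng/mL) and ATP (1.25 mM) stimulation; lower signal means less secretion.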
# SW480 rereplic – DNA re-replication induction in SW480 cells. SW480 DNA re-replication, Hoechst DNA content imaging, 48 h. Potency, µM (titrated, usually from 46.1 µM), for the others: at the highest dose re-replication activation, usual class: activators. 1.8% of 340,000 active; further: potency means the concentration at half of the fitted maximal effect; % of control where 0% means no effect; nearly all actives have a fitted effect of over 55% in size
#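 250 cells/well; 23 nL cpd via pin tool; 48 hr, 37 C, 5% CO2; Hoechst 40 min; imager read of total nuclear intensity, ex 405/em 500-530 nm.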
# MCF10A rereplic – DNA re-replication induction in MCF 10a cells | MCF 10A DNA re-replication, Hoechst nuclear intensity, 48 h | Potency, µM (highest dose often 46.1 µM), for the others: at the highest dose activity, positive = re-replication, most hits filed as activators | 2.9% of 350,000 active | AID 624296; further: potency means the concentration at half of the fitted maximal effect; % of control where 0% means no effect; nearly all actives have a fitted effect of over 50% in size
# TDP1 cell CPT – growth inhibition of DT40 Tdp1-/-;hTDP1 cells with camptothecin (screen for TDP1 inhibitors); chicken DT40 Tdp1-/-;hTDP1 cells + 20 nM CPT, ATP luminescence, 48 h; Potency, µM (titrated, usually from 46.2 µM), without a hit: at the top dose activity change, negative = growth inhibition, most hits filed as inhibitors; 12% of 420,000 active; AID 686979; further: potency means the concentration at half of the fitted maximal effect; on the % scale 0 is the no-effect control and ±100 the full control effect; nearly all actives have a fitted effect of over 55% in size
#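 Chicken DT40 Tdp1-/- cells complemented with human TDP1, 400 cells/well, exposed to compounds plus 20 nM camptothecin for at least 48 h at 37 C; viability read as ATP content by CellTiter-Glo luminescence.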
# BCR signal inh – inhibitors of chronic active B-cell receptor signaling; ABC-DLBCL IkBa-CBG/CBR reporter, luminescence ratio, 4 h; Potency, µM (highest dose often 46.1 µM), for inactives: top-dose activity change, negative = inhibition, hits mostly inhibitors; 0.05% of 340,000 active; AID 493014; active means well fitted inhibition curve with a large enough effect in the signal ratio, with a control signal flat, not every such curve was filed as active; inconclusive means small, poorly fitted or top-dose-only effect, or effect the other way, or a change in a side signal; the % refers to the signal ratio;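 further: potency means the concentration at half of the fitted maximal effect; plate controls were basal doxycycline-induced cells for no effect and cells given 10 µM MG132 for full effect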
#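 TMD8 ABC-DLBCL cells carrying doxycycline-inducible green luciferase fused to IkappaBalpha plus unfused red luciferase were exposed to compounds (up to 46 uM) for 4 hrs at 37C. Activity came from the overlap-corrected green/red luminescence ratio.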
# TDP1 cell noCPT – qHTS for Inhibitors of human tyrosyl-DNA phosphodiesterase 1 (TDP1): qHTS in cells in absence of CPT; DT40 Tdp1-/- hTDP1 cells, no CPT, ATP luminescence, 48 h; Potency, µM (titrated, usually from 46.2 µM), for the others: at the top dose activity change, negative = growth inhibition, actives largely listed as inhibitors; 15% of 420,000 active; further: potency means the concentration at half of the fitted maximal effect; on the % scale 0 is the no-effect control and ±100 the full control effect; nearly all actives have a fitted effect of over 55% in size
#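 Growth of hTDP1-complemented DT40 Tdp1-knockout cells is measured by ATP luminescence after at least 48 hr compound exposure at 37 °C, with DMSO substituting for the 20 nM CPT used in the parallel screen.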
# An asterisk follows results filed as active; ? = inconclusive; nt = not tested or not shown. Shown are actives, neighbours in structure and some others; about 19% of the full set was active somewhere. Unless noted, the call rests on the fitted dose curve; in most records, active means well fitted curve in the direction sought with a large enough effect; inconclusive means small, poorly fitted or top-dose-only effect, or another doubt; inactive means no such curve, though single readings can be large; an effect the other way counts as inactive or inconclusive.
SMILES,IL1B secr inh,SW480 rereplic,MCF10A rereplic,TDP1 cell CPT,BCR signal inh,TDP1 cell noCPT
Cc1ccc(NC(=O)c2nc(S(C)(=O)=O)ncc2N(Cc2ccco2)Cc2ccco2)cc1,nt,nt,nt,8.2µM*,nt,11.6µM*
O=C(Cc1cccc2ccccc12)NNC(=O)Nc1cccc(Cl)c1,-30.0,0.2%,?,-9.5%,12.8%,-25.1%
C=CC(=O)Nc1ccc(N(C)c2ccnc(Nc3ccc(N4CCN(C)CC4)cc3)n2)cc1,-77.2*,?,?,?,?,16.4µM*
CNC(=S)NNC(=O)Cc1ccccc1,-7.5,1.8%,6.4%,0.6%,-1.4%,-6.0%
c1ccc(-c2nc(-n3ccnc3)nc(-n3ccnc3)n2)cc1,-84.2*,8.0%,?,20.6µM*,?,10.3µM*
Cc1c(C(=O)O)sc2nc(/C=C/c3cccc(O)c3)[nH]c(=O)c12,22.0,?,7.31µM*,14.9%,?,0.6%
Oc1ccc(C[C@H]2CNC(=S)N2CC2CCCN2C[C@H](Cc2ccc(O)cc2)N2C[C@H](Cc3ccccc3)N(CC3CCCCCC3)C2=S)cc1 (some centres undefined),-65.8*,11.0%,?,10.3µM*,nt,4.11µM*
COC(=O)C(=O)C/C(=N/Nc1ncnc2ccccc12)c1ccc(Cl)cc1,150.6,9.1%,11.9%,?,-0.4%,?
C[C@H]1CN([C@@H](C)CO)C(=O)c2cc(C#CC3CCCC3)cnc2O[C@H]1CN(C)C(=O)Cc1ccccn1,-1.2,nt,nt,4.4%,nt,3.7%
CCN1CCN(CCCNC(=O)c2ccc3c(Cl)c4c(nc3c2)CCCC4)CC1,nt,?,?,?,?,18.4µM*
c1ccc(CCCCN2CCN=C2Nc2ccccc2)cc1,-4.0,-16.8%,10.1%,?,-5.7%,16.4µM*
CC(C)C(=O)Nc1cccc2nsnc12,11.1,2.2%,-2.2%,?,-1.0%,?
CSc1nc(-c2ccccc2)c(C#N)c(=O)n1C,?,-12.7%,-1.6%,-1.9%,-3.0%,-25.0%
Cn1cc(CC(=O)NCCN2CCOCC2)c2ccccc21,96.5,23.1µM*,14.9%,-86.1%,-0.4%,?
O=[N+]([O-])c1ccc(S(=O)(=O)Nc2ccc3c(c2)OCCO3)cc1,13.1,0.3%,1.3%,?,-1.2%,16.4µM*
Cn1cccc([N+](=O)[O-])c1=O,-17.5,nt,nt,-3.2%,nt,-4.5%
CC(/C=N/Nc1nc2ccccc2[nH]1)=C\c1ccccc1,-3.7,?,?,14.6µM*,?,?
Oc1ccc(-c2nc3ccc4ccccc4c3c3c2CCC3)cc1O,-54.5*,?,?,?,6.7%,?
COC(=O)CC1N(S(=O)(=O)c2ccc(C)cc2)c2ccccc2C1(C(=O)OC)C(=O)OC (centres undefined),21.0,nt,nt,25.9µM*,nt,?
COc1ccc(-c2nnn(CC(=O)N(CC3CCCO3)C(C(=O)NC(C)(C)C)c3ccco3)n2)cc1OC (centres undefined),15.8,1.1%,4.7%,-5.4%,?,-29.0%
CC(/C=N/NC(=O)CSc1nc2ccccc2n1C)=C\c1ccco1,-13.8,?,20.6µM*,?,-8.4%,?
COC(=O)Cn1cnc2c(Cl)nc(F)nc21,-89.6*,?,14.0%,13µM*,1.1%,16.4µM*
COc1ccc(NS(=O)(=O)c2cccc(NC(=O)C34CCC(CC3)C4)c2)cc1,-2.9,1.8%,-0.6%,?,-5.1%,20.6µM*
CCCCN(CCO)c1ncnc2sc(-c3ccccc3)cc12,nt,?,?,?,-1.9%,16.4µM*
Cc1nn(-c2ccccc2)c(Cl)c1/C=N/NC(N)=O,nt,?,-20.9%,1.7%,?,-11.7%
SMILES,IL1B secr inh,SW480 rereplic,MCF10A rereplic,TDP1 cell CPT,BCR signal inh,TDP1 cell noCPT
COc1cccc(CNC(=O)CSc2nc(=O)n(Cc3ccncc3)c3c2CCC3)c1,-4.8,-8.0%,-0.4%,-4.9%,?,-1.2%
COc1ccc(S(=O)(=O)Nc2ccc(OCC(=O)O)cc2)c2ccccc12,9.8,1.2%,-0.2%,1.7%,?,-0.3%
O=C(CC1Sc2ccccc2NC1=O)NNc1cc(Cl)ccc1Cl (centres undefined),-17.7,18.1%,?,4.2%,nt,-10.4%
C=C(C(=O)Oc1c(C(C)(C)C)cccc1C(C)(C)C)c1ccccc1,23.2,-14.8%,2.5%,-11.6%,-0.5%,-0.6%
CC(=O)c1ccc(S(=O)(=O)Nc2ccc(-c3cn4c(C)csc4n3)cc2)cc1,nt,nt,nt,2.7%,nt,-0.4%
COc1cccc(NC(=O)C(=O)NCC(c2cccnc2)N2CCN(c3ccccc3)CC2)c1 (centres undefined),nt,nt,nt,?,nt,18.4µM*
CC1(C)NC(=O)N(CCCCOc2ccccc2[N+](=O)[O-])C1=O,nt,nt,nt,nt,-5.3%,nt
CCOc1ccc2nc(N/C(N)=N/C(=S)Nc3cccc(C)c3)nc(C)c2c1,?,-6.7%,-2.4%,18.4µM*,?,20.6µM*
Cc1ccc(Cc2c(-c3ccc(Cl)cc3)nc3c(Cl)cc(C(F)(F)F)cn23)cc1,3.5,nt,nt,?,nt,18.4µM*
CC(C)NC(=S)NC(=O)c1ccc(-c2ccccc2)cc1,-56.9*,?,?,23.1µM*,6.3%,16.4µM*
Fc1ccc(F)c(Nc2c3c(nc4ccc(Cl)cc24)CCC3)c1,nt,nt,nt,16.4µM*,nt,?
